Measurements reported in PubChem BioAssay AID1455 (National Center for Advancing Translational Sciences (NCATS), 2008).
Results filed as inconclusive are left out. Unmarked numbers belong to inactive results. Activity calls are given as the source filed them. The call rests on the fitted dose curve; in most records, active means well fitted inhibition curve with a large enough effect; inconclusive means small, poorly fitted or top-dose-only effect; inactive means no such curve, though single readings can be large or run the other way.

target: Ubiquitin carboxyl-terminal hydrolase 2 (Homo sapiens) (UniProt O75604); assay: Confirmation Concentration-response Assay for Inhibitors of Ubiquitin-specific Protease USP2a; conditions: USP2 core, Ub-PLA2 coupled fluorescence, NBD C6-HPC; series mostly up to 38.3 µM; activity, negative = inhibition: at the top concentration
Sequence (O75604 whole entry, looked up): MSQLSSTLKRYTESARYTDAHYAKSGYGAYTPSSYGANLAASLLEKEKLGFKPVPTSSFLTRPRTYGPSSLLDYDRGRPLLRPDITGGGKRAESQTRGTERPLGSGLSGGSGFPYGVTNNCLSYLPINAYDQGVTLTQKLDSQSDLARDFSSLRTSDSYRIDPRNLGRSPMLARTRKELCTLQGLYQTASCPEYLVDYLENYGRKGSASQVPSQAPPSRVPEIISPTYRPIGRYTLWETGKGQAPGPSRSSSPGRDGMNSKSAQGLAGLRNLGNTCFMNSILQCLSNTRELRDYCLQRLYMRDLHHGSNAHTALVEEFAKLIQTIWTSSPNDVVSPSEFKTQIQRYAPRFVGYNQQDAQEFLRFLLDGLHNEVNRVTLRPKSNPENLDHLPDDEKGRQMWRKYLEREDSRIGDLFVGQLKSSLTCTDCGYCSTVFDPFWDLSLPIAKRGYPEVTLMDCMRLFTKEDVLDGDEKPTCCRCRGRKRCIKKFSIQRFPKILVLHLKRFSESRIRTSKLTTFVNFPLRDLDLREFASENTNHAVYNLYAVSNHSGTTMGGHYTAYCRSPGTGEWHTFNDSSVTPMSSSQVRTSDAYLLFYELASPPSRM
Text: NIH Molecular Libraries Screening Centers Network [MLSCN] NIH Chemical Genomics Center [NCGC] MLSCN Grant: XO1-MH079852-01 PI Name: Nicholson, Ben. Progenra Inc, Malvern, PA NCGC Assay Overview: Homeostasis of cellular proteins is maintained through a combination of synthesis and degradation. The pathway that accounts for the majority of protein degradation is the ubiquitin-proteasomal pathway. Ubiquitin (Ub) is highly conserved in all cells and the generation of a multi-Ub chain typically targets proteins for degradation by the proteasome. However, ubiquitination is highly reversible and dynamic. Deubiquitination, the reverse process, is catalyzed through the action of enzymes referred to as isopeptidases or deubiquitinating enzymes (DUBs). This group of enzymes is collectively responsible for maintaining adequate pools of free ubiquitin and regulating the ubiquitination status of cellular proteins. The class of DUBs referred to as the ubiquitin-specific proteases (USP) family functions endoproteolytically to cleave Ub chains from a wide range of protein substrates. USP2a deubiquitinates fatty acid synthase (FASN) which has recently been identified as an emerging oncology target. To identify inhibitors of USP2a a cell-free assay was employed. […] The reporter enzyme chosen is phospholipase A2 (PLA2), which has an absolute requirement for a free amino terminus. Thus, fusion of a UBL to the N-terminus of PLA2 inactivates PLA2. When the UBL-PLA2 reporter enzyme is cleaved by USP2, the activated reporter can subsequently act on its substrate, which is the commercially available NBD C6-HPC (Invitrogen). Thus, this coupled assay gives a fluorescent read-out, which is generated through the cleavage of the PLA2 reporter enzyme. The assay, developed by Progenra, Inc. uses Ub-PLA2 and USP2a at near equal and low (nM) amounts and has been licensed for sale by LifeSensors, Inc. as the Ub-IsoPro1 kit.
NCGC Assay Protocol Summary: The assay buffer, prepared fresh at the day of the assay, contains 20mM Tris-HCl pH 8.0, 2mM CaCl2, 2mM beta-Mercaptoethanol, 0.1% DMSO. 3ul of 40nM (20nM final) USP2 core, which is stored on ice, is dispensed into a medium-binding black solid Kalypsys 1,536 well plate using the Kalypsys dispenser. The assay plate is then pinned with 23nL compound with the Kalypsys pintool in columns 5-48. The controls are pinned as follows: column 1&2 two-fold dilutions of 2M NEM in duplicate; column 3 DMSO; column 4 2M NEM (final concentration […]). The assay plate is incubated at RT for 30min. Subsequently, 3uL of 40nM (20nM final) Ub-PLA2 and 40uM (20uM final) NBD C6-HPC (stored on ice and protected from light) were dispensed into the plate using the Kalypsys dispenser. Plates were read immediately (0 Hour) on an Envision (Perkin Elmer) plate reader using the following wavelengths Ex 460nm /Em 535nm. Then, the assay plates were incubated for 2.5 hours and read again on the Envision using the same settings Data were normalized to the to AC100 inhibition (NEM). Concentration-response curves were fitted to the normalized data and the concentration-response curves were then classified based on curve quality (r2), response magnitude and degree of measured activity. The time zero reading was used to flag fluorescence artifacts. Keywords: ubiquitination, deubiquitination, proteases, profluorescent, MLSMR, MLSCN, NIH Roadmap, qHTS, NCGC

SMILES | Potency | activity, negative = inhibition [%]
Cc1ccc(-n2nc3c(=O)n(CCCC(=O)NCCc4ccccc4Cl)nc(C)c3c2C)cc1 | 11.2 µM (active) | –
CCCCCC(=O)N1c2ccccc2C(C)(c2ccccc2)CC1(C)C (centres undefined) | 12.6 µM (active) | –
COC(=O)c1c(NC(=O)CS(=O)(=O)c2ccc(C)cc2)sc2c1CCCCC2 | – | -4.33
Cc1cc(C)c2nc(N(Cc3cccnc3)C(=O)CCS(=O)(=O)c3ccccc3)sc2c1 | – | 3.88
COc1ccc(C(=O)/C=C/c2cn(CC(O)CN(CC(C)C)CC(C)C)c3ccccc23)cc1OC (centres undefined) | 12.6 µM (active) | –
CCOC(=O)C1CCCN(c2c(C(=O)c3ccc(C)cc3)cnc3ccc(OCC)cc23)C1 (centres undefined) | 3.16 µM (active) | –
CCS(=O)(=O)c1nc(S(=O)(=O)c2ccc(C)cc2)c(NCC(C)C)s1 | 2.82 µM (active) | –
CCc1ccc(C(=O)c2c(N)c(-c3nc(-c4ccc5c(c4)OCO5)cs3)c3ccccn23)cc1 | – | -99.9
CCC(C)NC(=O)CSc1nc2cc3c(cc2c(=O)n1Cc1ccc(C(=O)NCCc2ccc(OC)c(OC)c2)cc1)OCO3 (centres undefined) | – | 24.3
Cc1ccc([C@H]2Nc3ccc(S(=O)(=O)Nc4cccc(Cl)c4C)cc3[C@H]3C=CC[C@H]32)cc1 | 7.94 µM (active) | –
Oc1c(C(Nc2ccccn2)c2ccccc2F)ccc2cccnc12 (centres undefined) | – | 48.7
Cc1ccc(S(=O)(=O)Cc2nc(-c3ccc(C(=O)NCc4ccccc4F)cc3)oc2C)cc1 | 14.1 µM (active) | –
O=C(CCS(=O)(=O)c1ccccc1)N(Cc1cccnc1)c1nc2c(Cl)cccc2s1 | – | -20.5
COc1ccc(Cl)cc1NC(=O)CSc1nc(=O)[nH]c2c1CCC2 | – | -51.2
